The list is not random: actives were taken first. Their share in the collection is about 2.6%.
Gli-Sufu block: blocks Gli-Sufu signaling in a luciferase reporter | Sufu-KO-LIGHT fibroblasts, Gli luciferase reporter luminescence | inhibition, % at 5 µM | hit rate 0.74% among 340,000 | AID 588413;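 active = inhibition above about 55%, limit read from the data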;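 also: 0% = DMSO-treated cells and 100% = wells with medium but no cells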
NR2F2 inh: blocks human COUP-TFII nuclear receptor | P24468 | HEK293T NGFI-A luciferase reporter, luminescence | inhibition, % at 8.6 µM | hit rate 0.7% among 370,000 | AID 686940;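 active = inhibition above a per-plate cutoff, mean inhibition of test wells between control levels plus 3 SD, cut at about 38% in these data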;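 also: cells cotransfected with COUP-TFII expression vector driving the NGFI-A reporter; 0% = median of COUP-TF2 test wells and 100% = reporter-only cells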
Target sequence (P24468 whole entry, looked up): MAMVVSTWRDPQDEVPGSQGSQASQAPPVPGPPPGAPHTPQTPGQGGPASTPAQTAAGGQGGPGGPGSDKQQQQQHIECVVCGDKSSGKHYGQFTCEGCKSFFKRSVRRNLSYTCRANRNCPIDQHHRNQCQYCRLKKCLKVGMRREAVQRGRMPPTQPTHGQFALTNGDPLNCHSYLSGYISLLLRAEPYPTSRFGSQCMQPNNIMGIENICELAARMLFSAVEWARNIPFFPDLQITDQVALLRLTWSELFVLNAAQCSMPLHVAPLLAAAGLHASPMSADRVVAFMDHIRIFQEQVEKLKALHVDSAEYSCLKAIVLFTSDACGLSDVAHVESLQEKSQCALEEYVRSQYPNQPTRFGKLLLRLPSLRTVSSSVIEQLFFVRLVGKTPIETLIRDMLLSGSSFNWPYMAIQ
TAG inh: reduces triacylglycerol accumulation in H9c2 cells. hit rate 0.66% among 230,000. Nile Red lipid (TAG) fluorescence; cells loaded with 200 µM oleic acid. inhibition, % at 12.5 µM;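 active = pattern-corrected inhibition of lipid staining of at least 50% with the nuclear-stain viability signal not falling by more than 50%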;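 also: 0% = DMSO wells and 100% = triacsin C control wells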
Jurkat NFkB inh: inhibitors of the PMA/ionomycin-induced NF-kB reporter in Jurkat cells | PMA/ionomycin-induced NF-kB luciferase reporter, luminescence | AID 435003 | hit rate 0.53% among 330,000 | inhibition, % at 4 µM; in the data active = inhibition above about 50%
Cardio protect: protects H9c2 cardiomyocytes from peroxide injury; H2O2 injury protection, ATPLite, 2 h; protection from H2O2 cell death, % at 20 µM; hit rate 0.63% among 360,000;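 active = compounds giving at least 50% protection of heart cells from peroxide-induced death in the single-dose screen, raw or plate-pattern-corrected value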;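 also: 0% = DMSO wells with peroxide and 100% = DMSO wells without peroxide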
697 NFkB inh: lowers PMA/ionomycin-induced NF-kB signal in 697 B cells | 697 B-cell NF-kB luciferase reporter, 16 h | inhibition, % at 4 µM | hit rate 0.33% among 330,000; in the data active = inhibition above about 35%
Gli-Sufu confirm: Gli-SUFU antagonism confirmation, single concentration | Sufu-KO-LIGHT cells, Gli luciferase reporter, luminescence | shares compounds with Gli-Sufu block | AID 602428 | inhibition, % at 5 µM | hit rate 40% among 2,500;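 active = mean inhibition at 5 µM reaching about 45%, limit read from the data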;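 also: plate controls were DMSO-treated cells for no effect and wells lacking cells for full effect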
Gli cytotox: counter-screen for Gli-SUFU antagonists: cytotoxicity; shares compounds with Gli-Sufu block; Sufu-KO-LIGHT cells cytotoxicity, ATP luminescence; cytotoxicity, % at 5 µM; hit rate 32% among 2,500;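 active = mean cytotoxicity at 5 µM above about 25%, limit read from the data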;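 also: cells exposed to compound overnight for roughly 16 to 18 hours; plate controls were DMSO wells with cells for no effect and medium without cells for full effect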
Wnt3a cs: Wnt3a reporter inhibition counter-screen; shares compounds with Gli-Sufu block; Wnt-LIGHT cells, Wnt3a-driven luciferase reporter, luminescence; inhibition, % at 6.25 µM; hit rate 20% among 2,500;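 active = mean inhibition above about 25%, limit read from the data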
An asterisk follows results filed as active.

`O=C(C#Cc1ccccc1)Nc1ccc(F)cc1` gave Gli-Sufu block -28.2, NR2F2 inh -22.3, Jurkat NFkB inh -3.9, Cardio protect 5.3 and 697 NFkB inh -23.0.
Screening O=C(NCCN1CCC(n2c(=O)[nH]c3cc(Cl)ccc32)CC1)c1ccc(F)cc1 returned NR2F2 inh 5.5.
Screening COc1cc(NC(=O)c2cccs2)c(C(=O)OCC(=O)c2cc(C)n(-c3ccc(F)cc3)c2C)cc1OC returned Gli-Sufu block 19.3, NR2F2 inh 19.9, Jurkat NFkB inh 5.1, Cardio protect 5.1 and 697 NFkB inh -24.0.
O=C(c1ccc(Cl)c(Cl)c1)N1CCC(Oc2cccnc2)CC1 was read as NR2F2 inh 2.1.
Screening COC(=O)[C@H]1C[C@@]2(C)c3ccccc3N(C(=O)OC(C)(C)C)[C@H]2N1C(=O)OC(C)(C)C returned NR2F2 inh 7.1.
c1ccc(Cc2cc(-c3ccccc3)on2)cc1 was read as Gli-Sufu block 95.7*, NR2F2 inh -38.2, TAG inh 0.9, Jurkat NFkB inh -58.3, Cardio protect -9.6, 697 NFkB inh -53.0, Gli-Sufu confirm -68.0, Gli cytotox 18.9 and Wnt3a cs -143.9.
Screening CN(C)CCCNc1nc(-c2ccc(Cl)cc2)nc2ccccc12 returned Gli-Sufu block 69.4*, NR2F2 inh 10.8, Jurkat NFkB inh 23.0, Cardio protect 7.0, 697 NFkB inh 1.2, Gli-Sufu confirm 34.5, Gli cytotox 27.4* and Wnt3a cs -73.0.
For CC(Sc1nc2ccccc2c(=O)n1CC1CCCO1)C(=O)N(C)Cc1ccccc1 (stereo not drawn) the results were Gli-Sufu block 7.8, NR2F2 inh -5.5, TAG inh 0.7, Jurkat NFkB inh -2.1, Cardio protect 10.1 and 697 NFkB inh -18.6.
CCOC(=O)c1ccc(N/C=C/C(=O)c2ccccc2)cc1 was read as Gli-Sufu block -106.1, NR2F2 inh -45.4, TAG inh -26.6, Jurkat NFkB inh -92.9, Cardio protect -13.4 and 697 NFkB inh -99.1.
Screening CCN1/C(=C/C=C/C=C/C=C/c2sc3ccccc3[n+]2CC)Sc2ccccc21 returned Gli-Sufu block 82.9*, NR2F2 inh -3.2, Jurkat NFkB inh 6.6, Cardio protect -20.1, 697 NFkB inh 3.6, Gli-Sufu confirm 90.8*, Gli cytotox 32.3* and Wnt3a cs 44.6*.
Screening CC(C)(C)OC(=O)N1CCC(c2cc(-c3cccs3)n[nH]2)CC1 returned Gli-Sufu block 57.1*, NR2F2 inh -4.0, TAG inh -30.2, Jurkat NFkB inh 0.3, Cardio protect -9.1, 697 NFkB inh -12.9, Gli-Sufu confirm 42.4, Gli cytotox 8.9 and Wnt3a cs -66.4.
For O=S(=O)(Nc1nc2ccccc2nc1Nc1ccc2c(c1)OCO2)c1ccc(F)cc1 the results were Gli-Sufu block 58.2*, NR2F2 inh 14.3, Jurkat NFkB inh -6.1, Cardio protect -24.2, 697 NFkB inh -29.3, Gli-Sufu confirm 57.7*, Gli cytotox 16.5 and Wnt3a cs 51.1*.
`Cc1cccc(NC(=O)Cn2cc(C(=O)C3CC3)c3ccccc32)c1C` gave Gli-Sufu block 79.9*, NR2F2 inh 21.9, Jurkat NFkB inh 15.0, Cardio protect -3.8, 697 NFkB inh 7.8, Gli-Sufu confirm 83.4*, Gli cytotox 33.3* and Wnt3a cs -13.4.
CC(C)C[C@@H]1COc2cc(Br)ccc2S(=O)(=O)N1Cc1cn(Cc2ccccc2)nn1 was read as NR2F2 inh -3.2.
CCOC(=O)C1CCN(c2ncnc3c2cnn3-c2ccccc2)CC1 was read as Gli-Sufu block -2.6, NR2F2 inh 3.2, Jurkat NFkB inh 6.0, Cardio protect 2.0 and 697 NFkB inh 27.4.
CCOC(=O)CN(C(=O)CSc1nnc(-c2cccc(OC)c2)o1)c1ccc(F)cc1 was read as Gli-Sufu block 98.5*, NR2F2 inh 22.3, Jurkat NFkB inh -5.1, Cardio protect -4.1, 697 NFkB inh 6.3, Gli-Sufu confirm 11.4, Gli cytotox 10.7 and Wnt3a cs -35.8.
Screening Oc1ccc(CN2CCCCC2)c2cccnc12 returned Gli-Sufu block 13.6, NR2F2 inh 19.3, Jurkat NFkB inh 20.3, Cardio protect 14.7 and 697 NFkB inh -19.5.
For O=C(O)CCCNC(=O)CCCNC(=O)C(c1ccccc1)c1ccccc1 the results were Gli-Sufu block 51.4, NR2F2 inh 12.9, Jurkat NFkB inh -15.4, Cardio protect 7.8, 697 NFkB inh 4.4, Gli-Sufu confirm 25.4, Gli cytotox 7.7 and Wnt3a cs -9.3.
CCN(c1ccccc1)S(=O)(=O)c1ccc(NC(=O)c2nc(S(C)(=O)=O)ncc2Cl)cc1 was read as Gli-Sufu block 17.8, Jurkat NFkB inh 44.8, Cardio protect -17.6 and 697 NFkB inh -96.9.
Cc1cccc(CS(=O)(=O)c2ncc(Cl)c(C(=O)Nc3c(C)cccc3C)n2)c1 was read as Gli-Sufu block 27.1, NR2F2 inh 14.1, Jurkat NFkB inh 26.9, Cardio protect -13.0 and 697 NFkB inh -50.3.
`COc1ccc(OC)c(C(=O)NC(CC(N)=O)c2ccc(NCCN3CCCC3)c([N+](=O)[O-])c2)c1` (stereo not drawn) gave Gli-Sufu block 4.0, NR2F2 inh -2.3, TAG inh 5.3, Jurkat NFkB inh -11.2, Cardio protect 0.5 and 697 NFkB inh 16.7.
Screening C#CCN1C(=O)[C@]2(NCCc3c2[nH]c2ccc(OC)cc32)c2ccccc21 returned NR2F2 inh -27.9.
Cc1ccc(-c2c[n+](Cc3ccc(Cl)c(Cl)c3)c3n2CCC3)cc1 was read as Gli-Sufu block 84.6*, NR2F2 inh 19.4, Jurkat NFkB inh 11.3, Cardio protect -13.2, 697 NFkB inh -31.4, Gli-Sufu confirm 79.7*, Gli cytotox 26.4* and Wnt3a cs -13.6.
C[C@@H]1ON(C)[C@H]2C[C@H]3c4[nH]c5c(-c6cc(Cl)cc(Cl)c6)cccc5c4CCN3C(=O)[C@@H]12 was read as NR2F2 inh -28.1.
CCCC(=O)NC(c1ccccc1OC)c1ccc2cccnc2c1O (stereo not drawn) was read as TAG inh 74.5, Jurkat NFkB inh 45.8, Cardio protect 33.5 and 697 NFkB inh -10.0.
Screening O=C(Nc1ccccc1)Nc1cc(Cl)cc(Cl)c1 returned Gli-Sufu block -0.5, NR2F2 inh 8.1, TAG inh 15.5, Jurkat NFkB inh -9.3, Cardio protect -20.8 and 697 NFkB inh 13.6.
Screening CSc1nc2[nH]c3c(c2c2nncn12)CC(C)(C)OC3 returned Gli-Sufu block 98.5*, NR2F2 inh -5.3, TAG inh 1.0, Jurkat NFkB inh -5.8, Cardio protect 13.1, 697 NFkB inh 15.1, Gli-Sufu confirm 26.9, Gli cytotox 5.5 and Wnt3a cs -15.4.
